Structures are written as SMILES. Where “and” joins values, the source holds several entries; their conditions need not be identical. Equal values may be shown once. Inconclusive results are not listed. A number with no mark means an inactive call. Calls of active or inactive are those of the source. Calls come from the whole dose curve; as a rule, active = well fitted activation curve with a large enough effect; inconclusive = small, poorly fitted or top-dose-only effect; inactive = no such curve, though single readings can be large or run the other way.

In PubChem BioAssay (NCATS) one finds activation and Potency data, which are given here for 40 compounds.
Potency is the fitted concentration of half-maximal effect.

Sequence of Cellular tumor antigen p53 (Homo sapiens) (P04637 whole entry, looked up): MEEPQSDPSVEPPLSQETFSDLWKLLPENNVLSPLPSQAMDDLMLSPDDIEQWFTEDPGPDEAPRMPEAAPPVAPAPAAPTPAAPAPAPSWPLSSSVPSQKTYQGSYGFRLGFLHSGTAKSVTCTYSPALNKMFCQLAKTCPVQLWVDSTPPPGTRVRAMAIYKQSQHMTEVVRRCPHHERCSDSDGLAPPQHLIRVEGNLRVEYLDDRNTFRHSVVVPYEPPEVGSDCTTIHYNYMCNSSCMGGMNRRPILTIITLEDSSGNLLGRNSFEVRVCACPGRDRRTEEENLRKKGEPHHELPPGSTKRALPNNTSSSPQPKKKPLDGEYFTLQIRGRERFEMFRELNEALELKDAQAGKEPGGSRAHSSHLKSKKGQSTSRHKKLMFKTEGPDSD

The test has as its target Cellular tumor antigen p53 (Homo sapiens) (UniProt P04637). As to the kind of experiment: Primary qHTS for small molecule compounds that upregulate eGFP-tagged delta133p53alpha (in N-terminal) cells. (AID 2060322).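 For activation: cells pre-induced with doxycycline then dosed without doxycycline; series mostly up to about 56 µM; 0% = DMSO vehicle and 100% = reference activator.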 Note: nearly all actives have a fitted effect of over 75% in size. The settings on record: NCI-H358 eGFP-delta133p53alpha fluorescence, 24 h; activation: stronger effect = higher value. The source says: Assay Development and Screening Technology
National Center for Advancing Translational Sciences (NCATS),
National Institute of Health (NIH), Rockville, Maryland
Cellular senescence (CS) is one of the hallmarks of aging and age-related diseases. Senescent cells are characterized by an irreversible growth arrest, an increase in senescence-associated beta-galactosidase (SA-beta-gal) activity and p16INK4a expression, an activation of the DNA damage response pathways, and the emergence of a senescence-associated secretory phenotype (SASP).
Delta133p53alpha, a human/primate-specific p53 protein isoform, delays or inhibits the induction of CS and SASP in various types of human cells, including progeria-derived fibroblasts, primary normal astrocytes, and CD8+ T lymphocytes. Induction of delta133p53alpha with small molecule compounds may provide therapeutic opportunities for inhibition of senescence/SASP-associated pathologies in progeria syndromes, astrocyte-mediated neuroprotection in neurodegenerative diseases, and possibly prevention and treatment of a wider range of senescence- and aging-associated diseases.
Here we report the development and validation of a cell-based quantitative high throughput screening (qHTS) assay in 1,536-well format. This qHTS assay uses the NCI-H358 cell line with doxycycline-inducible expression of enhanced green fluorescent protein (eGFP)-tagged delta133p53alpha, which allows efficient and highly quantitative measurement of the protein levels.
PROTOCOL TABLE (as described by Inglese J, Shamu CE and Guy RK. 2007)
SEQUENCE No. (e.g., 1, 2, 3, etc.); […] (e.g., Cells, Incubation, Reagent, etc.); VALUE; DESCRIPTION.
1; Cells; 4uL; 800 doxycycline treated cells / well in doxycycline-free media, 1536-well black, clear-bottom low base Aurora microplates.
2; Compounds; 23 nL; Kalypsis pin tool (Wako) equipped with 1536-well pin heads, 5-azacytidine positive control.
3; Incubation; 24 hr; 37C, 5% CO2; 95% relative humidity.
4; Aspiration; 1x; BioTek EL406 washer dispenser (Agilent).
5; Fixing; 3.5% paraformaldehyde, BioTek EL406 washer dispenser (Agilent).
6; Washing; 1x PBS; BioTek EL406 washer dispenser (Agilent).
7; Nuclei staining; 1:1000 dilution of Hoechst 33342 (Thermofisher), BioTek EL406 washer dispenser (Agilent).
8; Incubation; 20 min; in the dark at room temperature.
9; Washing; 2x, 1x PBS (ThermoFisher), BioTek EL406 washer dispenser (Agilent).
10; Reagent; 10 uL; 1x PBS per well, sealed with clear adhesive tape.
NOTES (numbers refer to sequence numbers above).
1. NCI-H358 cells expressing eGFP-tagged delta133p53alpha were grown in T75 culture flasks and treated with doxycycline for 24h, at 10 ng/ml for eGFP-D133p53a cells (N-terminal cell) and 100 ng/ml for D133p53a-eGFP cells (C-terminal cells). Cells were trypsinized, counted using a Counted 3 Automated Cell Counter (Thermo Fisher), and diluted to a concentration of 200,000 cells/ml. A Multidrop Combi Reagent Dispenser (ThermoFisher) was used to dispense 800 cells/well in […] of doxycycline-free media, into 1536-well black/clear bottom low base plates (AuroraMicroplates).
2. After plating cells, 23 nl of compound library, DMSO vehicle control or positive control (5-azacytidine) were transferred by Pin Tool (Wako). The plate map layout was the same for each plate: (column 1) non-doxycycline treated cells + DMSO vehicle control; (column 2) doxycycline treated cells + DMSO vehicle control baseline; (column 3) doxycycline treated cells + positive control 57.5 uM final concentration 5-azacytidine; (column 4) doxycycline treated cells + serial dilution of 5-azacytidine, 16-point 1:2 titration spanning 1.8 nM to […] final concentration; (columns 5-48) doxycycline treated cells + titration of library compounds.
3. Cells were incubated at 37 °C, 5 % CO2, 95% RH with breathable metal lid for 24h.
4-10. […] After two washes, 10 ul of 1X PBS (Thermo Fisher) was dispensed to each well. Clear adhesive plate seals (VWR) were applied and plates stored at 4 °C.
11. […]
In general terms: In qHTS, concentration-response curves come from the screen itself.
For the compound `Nc1ccccc1`, the activation is -8.47%.

In the case of `CC(CCc1ccccc1)NC(C)C(O)c1ccc(O)cc1` (stereo not given), the activation was -7.34% and 8.98%. Regarding `CN[C@@H]1C[C@H]2O[C@@](C)([C@@H]1OC)n1c3ccccc3c3c4c(c5c6ccccc6n2c5c31)C(=O)NC4`, the Potency is 426 nM (active). Take `O=[N+]([O-])c1cc(O)c(O)c([N+](=O)[O-])c1`: the activation was -0.323%. Still for that read-out and setting: the value for `CN1C(=O)c2ccccc2NC(=O)C1Cc1ccccc1` (stereo not given) was -18.3%. On to `CC(C)N[C@@H]1CCn2c(=O)[nH]c3cccc(c32)[C@@H]1O`, for which the activation is 13.7%. Same read-out and setting: with `O=[N+]([O-])c1ccc([As](=O)(O)O)cc1` the figure was -14.2%; with `CCCN1CCO[C@@H]2c3cc(O)ccc3OC[C@@H]21`, 15.2%. Regarding `CC[C@H]1C[C@H]2[C@@H]3CCC4=CC(=O)CC[C@@H]4[C@H]3CC[C@]2(C)[C@H]1O`, the activation is 5.67%. The same measure, in the same setting: with `CC1(C(=O)O)C2CCC(O2)C1(C)C(=O)O` (stereo not given) the figure was -33.6%; with `C=C(CO)C(=O)O[C@H]1C/C(C)=C/CC/C(CO)=C/[C@H]2OC(=O)C(=C)[C@H]12`, -16.8%.

Consider `C/C=C1/CN2CC[C@]34C(=Nc5ccccc53)[C@@H]2C[C@@H]1[C@H]4C(=O)OC`, for which the activation is 17.9%. In the case of `COP(=S)(OC)SCN1C(=O)c2ccccc2C1=O`, the Potency is 21900 nM (active). In the case of `CC(Cc1ccccc1)N(C)Cc1ccco1` (stereo not given), the activation was -11.7%.

On to `CCC(CC)(CNC(=O)CCCO)c1cccc(OC)c1`, for which the activation was 16.7%. On the same count and under the same terms, with `C[C@H]1C(=O)O[C@@H]2CCN3CC=C(COC(=O)[C@](C)(O)[C@]1(C)O)[C@H]23` the figure was -36.8%. On to `COc1ccc(C(CN(C)C)C2(O)CCCCC2)cc1` (stereo not given), for which the activation is -16.7% and -7.09% and -5.45%.

Take `CC(C)Oc1cccnc1N(C)C1CCN(Cc2ccccc2)CC1`: the activation is -4.1%. On the same count and under the same terms, the value for `CC(C)(O)C(=O)Nc1ccc([N+](=O)[O-])c(C(F)(F)F)c1` was -14.4%; that for `O=C1CN2CCOC2(c2ccccc2Cl)c2cc(Cl)ccc2N1` (stereo not given) was 14.2%; that for `CN(C)CCc1ccc(O)cc1` was -14.3% and -6.21%. On to `COc1ccc(CNC(=O)/C=C/c2ccc3[nH]cc(CCN(C)C)c3c2)cc1`, for which the activation is 13.3%. Consider `c1ccc2cc(CC3=NCCN3)ccc2c1`, for which the activation was -13.6%. The same measure, in the same setting: with `CN1CCC2=C(C1)c1ccccc1Cc1ccccc12` the figure was 16.2%. On the same count and under the same terms, with `CC(C)(C)C(O)C(Oc1ccc(Cl)cc1)n1cncn1` (stereo not given) the figure was 10.7%; with `O=C(NCC1CCOCC1)c1cnc(Nc2ccc(Cl)cc2Cl)nc1C(F)(F)F`, -5.35% and 9.55%; with `CCc1ccc(C2CCNCC2)cc1`, 20.9%. With `CC(C)C1(OO)C=C2C(=O)CC3C(C)(C(=O)O)CCCC3(C)C2CC1` (stereo not given), the activation was 11.5%. Same read-out and setting: the value for `Cc1nnc2n1-c1sc(CCC(=O)N3CCOCC3)cc1C(c1ccccc1Cl)=NC2` was -12.6%; that for `C[C@H](NC(=O)Cc1cc(F)cc(F)c1)C(=O)N[C@@H]1N=C(c2ccccc2)c2ccccc2N(C)C1=O` was 21%. On the same count and under the same terms, with `O=C(O)c1ccnc2cc(C(OCCN3CCCCC3)c3ccccc3Cl)[nH]c12` (stereo not given) the figure was -17%. For `C[C@]12CC[C@H](O)C[C@H]1CC[C@@H]1[C@@H]2[C@H](O)C(=O)[C@]2(C)[C@@H](c3ccc(=O)oc3)CC[C@]12O`, the Potency is 190 nM (active). Consider `COc1ccc2c(c1)c(CCN(C)C)cn2S(=O)(=O)c1ccccc1`, for which the activation was 7.16%. On to `CC(=O)O[C@@]12CO[C@H]1C[C@H](O)[C@@]1(C)C(=O)[C@H](O)C3=C(C)[C@@H](O)C[C@@](O)([C@@H](OC(=O)c4ccccc4)[C@@H]21)C3(C)C`, for which the Potency was 30600 nM (active). With `CC[N+]1(C)CCCC(OC(=O)C(O)(c2ccccc2)c2ccccc2)C1` (stereo not given), the activation is 8.47%. The same measure, in the same setting: the value for `O=C(NC(=O)c1c(F)cccc1F)Nc1cc(Cl)c(OC(F)(F)C(F)C(F)(F)F)cc1Cl` (stereo not given) was -13.4%. `C[C@@H]1O[C@@H](O[C@H]2CC[C@@]3(C)C(CC[C@@H]4C3CC[C@]3(C)[C@@H](C5=CC(=O)OC5)CC[C@]43O)C2)[C@H](O)[C@H](O)[C@H]1O` (stereo not given in full): the Potency is 1650 nM (active).

Turning to `Nc1ccncc1`, the activation is -16.4% and 3.84%.

Turning to `CCCN1CCC[C@@H]2Cc3nc(N)ncc3C[C@H]21`, the activation was -29.3% and -27.1%. As to `CSCC[C@@H](NC(=O)[C@@H](Cc1ccccc1)NC(=O)CNC(=O)CNC(=O)[C@@H](N)Cc1ccc(O)cc1)C(=O)O`, the activation was 22.9%.
